The whole screen tested about 3,300 compounds, of which about 50 (2%) were called active. The list is a sample of the results. Measured potencies and affinities stand elsewhere. Values without a mark were called inactive.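 Rule for the calls: active = concentration giving half-maximal inhibition at or below 20 micromolar; inactive = half-maximal concentration above 20 micromolar, or not dose tested.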
Test: cytotoxicity toward Jurkat T cells, primary screen, cell-based, Jurkat E6.1, NIH starter set (AID 364);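 note: 100% = cells treated with 4 µM doxorubicin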
Conditions: Jurkat E6.1 viability, ATP luminescence, 48 h; at 4 µM; hits give high values

SMILES	inhibition [%]
CN1CCN(c2c3c(c(C#N)c4nc5ccccc5n24)CCCC3)CC1	4.7
CCOC(=O)C1Cc2c([nH]c3ccccc23)C(C)N1 (configuration not stated)	-10.3
Cc1cc(NC(CC(C)C)C(=O)O)nc(Cc2ccccc2)n1 (configuration not stated)	0.4
CC1(C2(O)CC(c3ccccc3)ON2)CCCCC1 (configuration not stated)	13.9
CC1CN(C2CCN(S(=O)(=O)c3ccccc3)CC2)CC(C)O1 (configuration not stated)	7.8
C(=N\n1cnnc1)/c1ccccn1	-0.2
CCOC(=O)CC(=O)CSc1nc(N)c(C#N)c(-c2ccc(Cl)cc2)c1C#N	9.6
Cc1cc(-c2cc(-c3ccc(Cl)cc3)nc(N)c2C#N)co1	7.7
CC(=O)c1c(OCC(=O)O)ccc2c(C)cc(=O)oc12	6.9
c1ccc(CN2CCN(c3ncnc4c3[nH]c3ccccc34)CC2)cc1	28.5
c1ccc2c(c1)[nH]c1c(N3CCSCC3)ncnc12	29.6
Cc1cc(=O)oc(C)c1C(=O)N1CCN(C)CC1	-1
CN(C)CCCN1C(=O)C(O)=C(C(=O)c2cc3ccccc3o2)C1c1ccccc1 (configuration not stated)	0
Nc1ccc2oc3ncccc3c(=O)c2c1	-1.7
CC(C)Oc1ccc(/C(O)=C2/C(=O)C(=O)N(CCN(C)C)C2c2ccco2)cc1 (configuration not stated)	5.7
COc1cccc(N2CCN(c3ncnc4c3[nH]c3ccccc34)CC2C)c1 (configuration not stated)	22.3
Cc1ccc2[nH]c3c(N4CCN(Cc5ccc6c(c5)OCO6)CC4)ncnc3c2c1	18.7
COc1ccc2[nH]c3c(N4CCN(Cc5ccc6c(c5)OCO6)CC4)ncnc3c2c1	-0.5
Fc1ccc2[nH]c3c(N4CCN(c5ccccc5)CC4)ncnc3c2c1	28.7
N#CCCSCc1ccc(OCC(=O)O)cc1	-5.7
CCn1cc(C(=O)NCc2ccco2)c(=O)c2cc(F)c(N3CCN(C(=O)c4ccco4)CC3)cc21	7.2
Cc1cc(C)n(C(=O)CNC(=O)c2cccs2)n1	2.3
COCCOC(=O)C1=C(C)NC(SCC(=O)NC(C)(C)C)=C(C#N)C1c1ccco1 (configuration not stated)	9.1
CCc1ccccc1NC(=O)CSC1=C(C#N)C(c2ccc(O)c(OC)c2)C2=C(CCCC2=O)N1 (configuration not stated)	-3.3

SMILES	inhibition [%]
Cc1ccc(NC(=O)CSC2=C(C#N)C(c3ccco3)C3=C(CCCC3=O)N2)cc1 (configuration not stated)	6.6
CCc1ccc(NC(=O)CSC2=C(C#N)C(c3ccco3)C3=C(CCCC3=O)N2)cc1 (configuration not stated)	3.5
CCCCc1ccc(NC(=O)CSC2=C(C#N)C(c3ccco3)C3=C(CCCC3=O)N2)cc1 (configuration not stated)	-2.5
CCN(CC)C(=O)CSC1=C(C#N)C(c2ccco2)C(C(=O)OCCOC)=C(C)N1 (configuration not stated)	-2.1
COc1ccccc1NC(=O)C1=C(C)NC(SCC(=O)c2ccc(C)cc2)=C(C#N)C1c1ccco1 (configuration not stated)	-6.6
N#CC1=C(SCc2ccccc2)NC2=C(C(=O)CCC2)C1c1ccc2c(c1)OCO2 (configuration not stated)	13.1
Cc1cc(CCC(=O)O)c(C)cc1CCC(=O)O	-4.4
NS(=O)(=O)c1ccc(-c2ccc(C=NC3CCS(=O)(=O)C3)o2)cc1 (configuration not stated)	10.2
O=C(C1CCCCC1)N1CCCn2c1nc1ccccc12	1.8
O=C1C2CC=C(Cl)CC2C(=O)N1CNc1ccccn1 (configuration not stated)	-4.2
CCCOc1ccc(N2C(=O)CC(N(CCC)C(=O)CCC(=O)O)C2=O)cc1 (configuration not stated)	-0.8
COc1cccc(/C(O)=C2/C(=O)C(=O)N(CCN(C)C)C2c2ccc(Br)cc2)c1 (configuration not stated)	-1.9
CCOc1ccc(Br)cc1CC(=O)O	13.6
O=C(C(c1ccccc1)N1CCOCC1)N1CCOCC1 (configuration not stated)	-13.4
Cc1cc2c(c(=O)n1Cc1ccccn1)C(c1ccc3c(c1)OCO3)C(C#N)=C(N)O2 (configuration not stated)	-0.2
CCCCCOc1ccc(Cl)cc1CN1CCOCC1	-0.4
COc1cccc(C2/C(=C(\O)c3ccc(OC)c(OC)c3)C(=O)C(=O)N2c2cc(C)on2)c1 (configuration not stated)	-14.4
Cc1cc(C)nc(N(C#N)S(=O)(=O)c2ccccc2Cl)n1	1
COc1ccc(OC)c(NC(=O)CSC2=C(C#N)C(c3ccco3)C3=C(CCCC3=O)N2)c1 (configuration not stated)	4.8
COc1ccc(NC(=O)CSC2=C(C#N)C(c3ccco3)C3=C(CCCC3=O)N2)c(OC)c1 (configuration not stated)	1.6
Cc1c(N2C(=O)SC(CC(=O)O)C2=O)c(=O)n(-c2ccccc2)n1C (configuration not stated)	-2.7
CC(=O)C1(C)OC(N)=C(C#N)C(c2ccccc2)C1(C#N)C#N (configuration not stated)	5.6
COc1ccc(N2C(=O)C3C(C2=O)C2C=CC3C23CC3)c(OC)c1 (configuration not stated)	0.8
